The list is not random: actives were taken first. Their share in the collection is about 7.5%.
KinaseGlo FLuc = blocks Kinase-Glo luciferase, a counter-screen artifact; Q27757; Kinase-Glo luciferase, ATP luminescence, 8 min; Potency, µM (doses to about 38.3 µM), usual class: inhibitors; 0.28% of 200,000 active; AID 1379; also: nearly all actives have a fitted effect of over 60% in size
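Inhibition of Kinase-Glo luciferase light generation was assessed at 10 uM ATP in pH 7.2 imidazole buffer, with luminescence measured after eight minutes at ambient temperature.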
ELG1 genotoxic = induces genotoxicity in HEK293T cells with luciferase-tagged ELG1; HEK293T ELG1-luciferase reporter, luminescence, 16 h; Potency, µM (series often up to 46 µM), actives largely listed as activators; 1.3% of 330,000 active; AID 504466; also: nearly all actives have a fitted effect of over 60% in size
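ELG1-luciferase HEK293T cells, 2,000/well; compound pinned in; 16 hr, 37 °C, 5% CO2; ONE-Glo, 30 min RT; luminescence on CCD imager.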
SMN2 splice up = SMN2 splice variant enhancement; AID 1458; HEK293 SMN2-luciferase splicing reporter, luminescence, 30-36 h; 2.8% of 210,000 active; Potency, µM (doses to about 46.1 µM), hits mostly activators; also: nearly all actives have a fitted effect of over 55% in size
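HEK293 cells carry an SMN2 […]–luciferase reporter in which exon 7 inclusion puts luciferase in frame. Cells were plated 10-12 h before compound addition, then incubated 30-36 h at 37C. ONE-Glo luminescence was read; sodium butyrate at 4.5 mM final served as control.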
NPC1 prom act = activators of NPC1 promoter. Huh7 NPC1 promoter luciferase reporter, 24 h. Potency, µM (titrated, usually from 9.22 µM), hits mostly activators. 2.4% of 320,000 active. AID 485313; also: nearly all actives have a fitted effect of over 60% in size
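NPC1 promoter–luciferase Huh7 cells; 24 h compound; luminescence.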
Rab9 promoter act = activators of Rab9 promoter. Potency, µM (titrated, usually from 9.22 µM), most hits filed as activators. Huh7 Rab9 promoter-luciferase reporter, luminescence, 24 h. 2.8% of 320,000 active; also: nearly all actives have a fitted effect of over 60% in size
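Rab9 promoter-driven luciferase in stably transfected Huh7 cells; 1500 cells/well rested 2 h, exposed to compound in DMSO for 24 h at 37 °C, 5% CO2. Luminescence read 10 min after adding luciferase reagent at ambient temperature.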
FLuc modulator = inhibits or activates purified firefly luciferase, miR-21 counter-screen; purified FLuc, Km substrates, luminescence inhibition; P08659; Potency, µM (series often up to 57.5 µM), usual class: inhibitors; 6.9% of 360,000 active; also: nearly all actives have a fitted effect of over 55% in size
Target sequence (P08659 whole entry, looked up): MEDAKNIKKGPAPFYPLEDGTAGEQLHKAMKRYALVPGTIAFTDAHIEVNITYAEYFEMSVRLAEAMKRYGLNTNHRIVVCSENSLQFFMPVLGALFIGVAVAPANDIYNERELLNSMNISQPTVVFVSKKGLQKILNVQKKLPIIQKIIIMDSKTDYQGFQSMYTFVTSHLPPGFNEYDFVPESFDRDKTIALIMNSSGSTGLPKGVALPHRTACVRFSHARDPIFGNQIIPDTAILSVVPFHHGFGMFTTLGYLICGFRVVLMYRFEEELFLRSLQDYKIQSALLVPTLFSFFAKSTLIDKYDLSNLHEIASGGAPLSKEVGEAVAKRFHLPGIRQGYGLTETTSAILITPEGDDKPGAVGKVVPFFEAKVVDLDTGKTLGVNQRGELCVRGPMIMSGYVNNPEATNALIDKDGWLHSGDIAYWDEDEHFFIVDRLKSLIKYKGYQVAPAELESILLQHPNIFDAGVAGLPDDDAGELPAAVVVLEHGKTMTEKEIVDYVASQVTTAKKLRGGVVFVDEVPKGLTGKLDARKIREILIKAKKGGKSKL
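Purified P. pyralis luciferase (10nM final) with 10uM D-luciferin and 10uM ATP (Km levels) in 50mM Tris acetate pH 7.5, 10mM Mg acetate, 0.01% Tween-20, 0.05% BSA; qHTS 6-point titration, ~60 µM downward; luminescence read.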
Hits are given with their value; [ ] = dose if it differs, or a comment. Calls follow the shape of the dose curve; as a rule, active = well fitted curve in the direction sought with a large enough effect; inconclusive = small, poorly fitted or top-dose-only effect, or another doubt; inactive = no such curve, though single readings can be large; an effect the other way counts as inactive or inconclusive.

O=C(CN1CC(c2ccccc2)CC1=O)OCc1ccccc1F (stereo not drawn) was read as KinaseGlo FLuc inactive, ELG1 genotoxic inactive, SMN2 splice up inconclusive, NPC1 prom act inactive, Rab9 promoter act inactive and FLuc modulator 12µM.
`O=C(NC1CCCC1)c1cc(-c2ccccc2O)on1` gave ELG1 genotoxic 15µM, NPC1 prom act inactive, Rab9 promoter act inactive and FLuc modulator 4.8µM.
Screening O=C(Nc1ccc(OCC(=O)N2CCN(S(=O)(=O)c3ccccc3)CC2)cc1)c1ccco1 returned KinaseGlo FLuc inactive, ELG1 genotoxic inactive, SMN2 splice up inactive, NPC1 prom act inactive, Rab9 promoter act inactive and FLuc modulator 11µM.
For CCSC1=NC2(CCN(C(=O)NC3CCCCC3)CC2)N=C1c1ccc(OC)cc1 the results were FLuc modulator inactive.
For CC1=NN(c2ccccc2)C(=O)/C1=C/C=C/C=C/N(C)C the results were KinaseGlo FLuc inconclusive, ELG1 genotoxic inactive, SMN2 splice up inactive, NPC1 prom act inactive, Rab9 promoter act inactive and FLuc modulator inconclusive.
CC(=O)Nc1sc2c(c1C(N)=O)CCCC2 was read as KinaseGlo FLuc inactive, ELG1 genotoxic inactive, SMN2 splice up inactive, NPC1 prom act inactive, Rab9 promoter act inactive and FLuc modulator inactive.
`CC1=NN(c2ccccc2)C(=O)C1N=Nc1ccccc1` (stereo not drawn) gave KinaseGlo FLuc inactive, ELG1 genotoxic inconclusive, SMN2 splice up 14µM, NPC1 prom act inconclusive, Rab9 promoter act inconclusive and FLuc modulator 2.4µM.
COc1ccc2c(CNCc3cccs3)c(C(=O)O)n(Cc3cccc(F)c3)c2c1 was read as FLuc modulator inactive.
`CC(=O)Cn1nnc2sc3c(c2c1=O)CCC(C(C)(C)C)C3` (stereo not drawn) gave KinaseGlo FLuc inactive, ELG1 genotoxic inactive, SMN2 splice up inactive, NPC1 prom act 3.55µM, Rab9 promoter act 2.82µM and FLuc modulator 21.3µM.
COc1ccccc1Cn1c(CNS(=O)(=O)c2ccc(Cl)s2)nc2cccnc21 was read as FLuc modulator inactive.
`O=C(NCCCc1ccccc1)c1nn(-c2ccccc2F)nc1CO` gave SMN2 splice up inactive and FLuc modulator inactive.
For CCOc1ccccc1NC(=O)Cn1c(=O)n(CCC(=O)NCc2ccc3c(c2)OCO3)c(=O)c2ccccc21 the results were SMN2 splice up inactive and FLuc modulator inactive.
NC(=O)c1c(/N=C/c2cccs2)sc2c1CCCC2 was read as ELG1 genotoxic inactive, NPC1 prom act 1.3µM, Rab9 promoter act inconclusive and FLuc modulator 12µM.
`COc1cccc(CC(=O)Nc2ccc3nc(C)sc3c2)c1` gave KinaseGlo FLuc inactive, ELG1 genotoxic inactive, SMN2 splice up inactive, NPC1 prom act inactive, Rab9 promoter act inactive and FLuc modulator 17µM.
`Cc1cccc(C(=O)NC(=S)Nc2ccccc2C(F)(F)F)c1` gave KinaseGlo FLuc inactive, ELG1 genotoxic inactive, SMN2 splice up inactive, NPC1 prom act inactive, Rab9 promoter act inactive and FLuc modulator inactive.
`CCn1cc(C(=O)Nc2cccc(Cl)c2)c2cc(OC)c(OC)cc2c1=O` gave SMN2 splice up inactive and FLuc modulator inactive.
`Cc1cc2sc3nc(=O)n(-c4ccccc4)c(=O)n3c2cc1C` gave ELG1 genotoxic inconclusive, NPC1 prom act inconclusive, Rab9 promoter act 3.16µM and FLuc modulator 16.9µM.
COc1ccc2cc3cc(C(=O)NCc4ccc(C)cc4)oc3nc2c1 was read as SMN2 splice up inactive and FLuc modulator inactive.
For CC1=NN(c2nc(-c3ccc(C)cc3)cs2)C(=O)C1N=Nc1cccc(O)c1 (stereo not drawn) the results were KinaseGlo FLuc inactive, ELG1 genotoxic inactive, SMN2 splice up inactive, NPC1 prom act inactive, Rab9 promoter act inactive and FLuc modulator inconclusive.
Cc1cc(C)c(Cn2c(=O)n(-c3ccccc3Cl)c(=O)c3c(C)c(C(=O)N(C)C)sc32)c(C)c1 was read as FLuc modulator inactive.
Screening CC(C)c1ccc(NC(=O)NN2CCOCC2)cc1 returned KinaseGlo FLuc inactive, ELG1 genotoxic 16µM, SMN2 splice up 13µM, NPC1 prom act 3.2µM, Rab9 promoter act 3.5µM and FLuc modulator 27µM.
O=C(CSc1nc(-c2ccccc2)no1)N1CCN(c2ccc(F)cc2)CC1 was read as FLuc modulator inactive.
For COc1cccc(C(=O)Nc2cc(-c3ccccc3)no2)c1 the results were SMN2 splice up 16µM and FLuc modulator 1.2µM.
Screening COc1ccc(C2CC(=O)N(C)c3ccccc3S2)cc1OC (stereo not drawn) returned KinaseGlo FLuc inactive, ELG1 genotoxic 18.3µM, SMN2 splice up inactive, NPC1 prom act inactive, Rab9 promoter act 3.98µM and FLuc modulator inconclusive.
COC1CCC(C(=O)c2ccc3nc4c(cc3c2)CCCO4)CC1 (stereo not drawn) was read as KinaseGlo FLuc inactive and SMN2 splice up 13µM.
Screening CCOc1cccc(C(=O)Nc2cc(-c3ccc(C)cc3)no2)c1 returned SMN2 splice up inactive and FLuc modulator inactive.
CC(=O)Nc1nc(C)c(C(C)=O)s1 was read as KinaseGlo FLuc inactive, ELG1 genotoxic inactive, SMN2 splice up inactive, NPC1 prom act inactive, Rab9 promoter act inactive and FLuc modulator inactive.
Screening CCCc1nc(SCc2cc(=O)c3ccc(C)c(C)c3[nH]2)n[nH]1 returned FLuc modulator inactive.
`COc1cccc(-c2cncnc2-n2ccnc2)c1` gave KinaseGlo FLuc inactive and SMN2 splice up inactive.
CCOn1c(=O)c(-c2ccc(Br)cc2)[n+]([O-])c2ccccc21 was read as ELG1 genotoxic inactive, NPC1 prom act inactive, Rab9 promoter act inactive and FLuc modulator inactive.
Cc1ccc2nc(-c3ccco3)c(Nc3ccc4c(c3)OCCO4)n2c1 was read as SMN2 splice up inactive and FLuc modulator 10.7µM.
`COc1cc2[nH]c(C(=O)Nc3ccc4c(c3)OCCO4)cc2c(OC)c1OC` gave ELG1 genotoxic inconclusive, NPC1 prom act inactive, Rab9 promoter act inactive and FLuc modulator 8.5µM.
For CCc1ccc(S(=O)(=O)Nc2ccc(O)c(C(=O)O)c2)cc1 the results were KinaseGlo FLuc inactive.
For NC(=O)N/N=C/c1ccc(-c2ccc(S(=O)(=O)Nc3ncccn3)cc2)o1 the results were ELG1 genotoxic inactive, NPC1 prom act inactive, Rab9 promoter act inactive and FLuc modulator inactive.
CCC(=O)Nc1ccc2c(c1)ncn2-c1ccc(C)cc1 was read as KinaseGlo FLuc inactive, ELG1 genotoxic inconclusive, SMN2 splice up 8.9µM, NPC1 prom act 2.2µM, Rab9 promoter act 2.5µM and FLuc modulator 8.5µM.

Screening results: PubChem, National Center for Advancing Translational Sciences (NCATS)
